# The whole screen tested about 87,000 compounds, of which about 540 (0.62%) were called active. The rule behind the calls is not given here. What follows is part of a selection rich in actives, with near analogues and random picks from the rest. Where a call stands in place of a potency, no number is given. Potency and affinity values are given separately.
# Experiment: MT1-MMP gene expression reporter suppression – cell-based, luciferase reporter, luminescence (AID 618);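 note: actives suppress MT1-MMP promoter-driven transcription so potencies describe inhibitors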
# Settings: MT1-MMP promoter luciferase reporter cells
row,Structure (SMILES),outcome
1,O=C(NCc1ccc2c(c1)OCO2)C1(S(=O)(=O)c2ccccc2)CC1,inactive
2,COc1ccc(NC(=O)c2cnc3sccn3c2=O)cc1,inactive
3,c1ccc2sc(N3CCOCC3)nc2c1,inactive
4,COc1ccc2nc(NC(=O)c3cc(C)oc3C)sc2c1,inactive
5,Cc1nc2cc(NC(=O)N3c4ccccc4CC3C)ccc2n1C (centres undefined),active
6,CCOC(=O)CNC(=O)CSc1ncnc2c1cnn2-c1ccccc1,inactive
7,O=c1/c(=C\c2cccn2-c2ccccc2)sc2nc3ccccc3n12,inactive
8,CCCCOc1ccccc1C1CC(=O)NC2=C1C(=O)CCC2 (centres undefined),active
9,N#CC1=C(N)Oc2c(ccc3cccnc23)C1c1cccnc1 (centres undefined),inactive
10,CCc1nnc(NC(=O)CSc2nc3c(cc2C#N)CCCC3)s1,inactive
11,Cc1ccc(N=Cc2ccc(N(C)C)cc2)cc1,inactive
12,Fc1ccc2[nH]c3c(N4CCN(c5ccccc5)CC4)ncnc3c2c1,inactive
13,CC(=O)NC1CC2CCCC(C1)N2C(=O)Nc1ccccc1 (centres undefined),inactive
14,Cc1cnc(NC(=O)COc2ccccc2)s1,inactive
15,O=C(Nc1nc2ccc(Cl)cc2s1)c1ccco1,inactive
16,CCC(C)OC(=O)c1[nH]c2c(c1C)C(=O)CC(c1ccc(N(C)C)cc1)C2 (centres undefined),inactive
17,COc1ccc(-n2nnnc2S(=O)(=O)CC(=O)N2CCCCC2)cc1,active
18,COc1ccc(C2=Nn3c(nnc3-c3ccccc3)SC2)cc1OC,inactive
19,COc1ccc(OC)c(NC(=O)C2CCCN2C(=O)OCc2ccccc2)c1 (centres undefined),inactive
20,CC(C)Cn1c(N)c(S(=O)(=O)c2cccs2)c2nc3ccccc3nc21,inactive
21,CCCNC(=O)c1oc2ccc3c(c2c1C)C(=O)CC(C)(C)O3,inactive
22,CC(=O)c1ccc(Oc2cc(C)nc(NCc3ccccc3)n2)cc1,inactive
23,COC(=O)c1sc(S(=O)(=O)N2CCCCC2)c(C(=O)OC)c1C,inactive
24,Cc1cc(-c2csc(N)n2)c(C)n1C,inactive
25,COc1cc(OC)cc(-c2nc3cc(C)ccc3o2)c1,inactive

row,Structure (SMILES),outcome
1,COCCn1c(N)c(S(=O)(=O)c2cccs2)c2nc3ccccc3nc21,inactive
2,COCCn1c(SCC(=O)N2CCC(C)CC2)nc2ccccc2c1=O,inactive
3,CCCCC(=O)Nc1ccc2oc(-c3ccncc3)nc2c1,inactive
4,COc1ccc2[nH]c3nc(SCc4nnc(-c5ccc(C)cc5)o4)nnc3c2c1,inactive
5,Cc1cccc(OCCn2c(=O)sc3ccccc32)c1,inactive
6,CCc1nnc(NC(=O)CSc2nc3c(cc2C#N)CCC3)s1,inactive
7,CC(CN1CCOCC1)OC(=O)c1ccccc1Br (centres undefined),inactive
8,O=c1c2ccccc2nc2c3ccccc3c3nncn3n12,inactive
9,COc1ccccc1C(=O)Nc1ccc2c(c1)nc(CN1CCN(C(C)=O)CC1)n2C,inactive
10,Cc1onc(-c2ccccc2Cl)c1-c1nc(-c2ccccn2)no1,inactive
11,Cc1ccc2nc3n(c(=O)c2c1)CCCCC3,inactive
12,O=C1CCCCCN1C(=O)c1cccc(C(=O)N2CCCCCC2=O)c1,inactive
13,Cc1cc(C(=O)NCCCN2CCN(C3CCCCC3)CC2)n(-c2ccccc2)n1,inactive
14,O=C(CCl)N(c1ccccc1)c1c[nH]c2ccccc12,active
15,Nc1ccc2oc(-c3cc(Br)ccc3Cl)nc2c1,inactive
16,CCN(Cc1ccccc1)S(=O)(=O)c1nc2nc(C)c(C)c(C)n2n1,inactive
17,COC(=O)CNC(=O)[C@@]1(C)C=C[C@@H](Cc2ccccc2)N1C(=O)OC,active
18,O=S(=O)(c1ccc2c(c1)C(=NO)c1cc(S(=O)(=O)N3CCCCC3)ccc1-2)N1CCCCC1,active
19,CS(=O)(=O)c1ccc2nc(NC(=O)c3cccs3)sc2c1,active
20,COCCn1c(C)cc(C(=O)COC(=O)c2n[nH]c3ccccc23)c1C,active
21,O=C(O)c1ccc(COc2ccccc2Cl)cc1,inactive
22,CC(=O)Nc1cc2nn(-c3ccccc3)nc2cc1Cl,inactive
23,COc1cccc(NC(=O)CCN2C(=O)c3ccccc3S2(=O)=O)c1,inactive
24,CC(C)(C)NCC(O)COc1ccccc1C(=O)CCc1ccccc1 (centres undefined),inactive
25,COc1ccc(OC(C)C(=O)N2CC(C)OC(C)C2)cc1 (centres undefined),inactive

row,Structure (SMILES),outcome
1,COc1cccc(C(=O)Nc2ccc(NC(C)=O)cn2)c1,inactive
2,CC1(C)CC(=O)c2cnn(-c3nc4ccccc4[nH]3)c2C1,inactive
3,Cc1cc(NC(=O)COC(=O)c2n[nH]c3ccccc23)no1,inactive
4,CC(=O)N(/N=C1\Sc2ccccc2C1=O)c1cccc(C)c1,inactive
5,CC(C)c1ccc(OCc2nc(-c3ccccn3)no2)c(Br)c1,inactive
6,Cc1ccc(C(=O)CC(=O)c2cc(Cl)ccc2O)cc1,inactive
7,Cc1ccc(-n2ncc3c(NCCCOC(C)C)ncnc32)c(C)c1,inactive
8,Cc1cnc(C(=O)Nc2ccc(N3CCOCC3)cc2)cn1,inactive
9,COc1cccc(-c2cc(C(=O)N3CCCCCC3)no2)c1,inactive
10,COc1ccc(-c2cc3nc4c(c(=O)n3[nH]2)CCC4)cc1,inactive
11,CCn1c(C)nc2cc(-c3nnc(-c4c(-c5ccccc5)noc4C)o3)ccc21,inactive
12,Cc1ccc(-c2nc3cc(NS(=O)(=O)c4ccc(C)cc4)ccc3o2)cc1,inactive
13,O=C(Nc1nnc(-c2ccc(Cl)s2)o1)C1CCCCC1,inactive
14,CCOc1ccc(C(=O)NCCCn2ccnc2)cc1,inactive
15,CC1=CC(C)(C)N(C(=O)CN2C(=O)c3ccccc3C2=O)c2ccccc21,inactive
16,COc1cc(C2C(C#N)=C(N)Oc3cc(C)oc(=O)c32)cc2c1OCO2 (centres undefined),inactive
17,O=C(CN1CCCCC1)N1c2ccccc2CCc2ccccc21,inactive
18,CN(C(=O)c1ccco1)c1nc(CC(=O)Nc2ccccc2)cs1,inactive
19,Cc1cc(C)n(C(=O)CN2C(=O)c3ccccc3C2=O)n1,inactive
20,CCCNCC(O)COc1ccccc1C(=O)CCc1ccccc1 (centres undefined),active
21,O=c1/c(=C/c2ccc(O)cc2)sc2n1CCCN=2,inactive
22,CN(CC(=O)N1CC(=O)N(CCc2ccccc2)C(=O)C1)S(=O)(=O)c1cccc2nsnc12,inactive
23,c1ccc(CCNc2nc3ccccc3s2)cc1,inactive
24,COc1ccc(Cl)cc1NS(=O)(=O)c1ccc(OC)c(OC)c1,inactive
